Values joined by “and” are separate entries in the source; they are usually repeats but may differ in a detail not shown here. Equal values may be shown once. Records with an inconclusive call do not appear. Unmarked numbers belong to inactive results. Active and inactive are the calls of the source. Calls follow the shape of the dose curve; as a rule, active = well fitted activation curve with a large enough effect in the repeat runs; inconclusive = weak or mixed curves; inactive = no such curve, though single readings can be large or run the other way.
molecular target: Nuclear receptor subfamily 1 group I member 2 (Rattus norvegicus) (UniProt Q9R1A7); assay: Rat pregnane X receptor (rPXR) activation by small molecules, qHTS assay (AID 1346983); details: rPXR luciferase reporter cells, One-Glo luminescence, 24 h; max activation: stronger effect = higher value; also: nearly all actives have a fitted effect of over 20% in size
Source text: National Center for Advancing Translational Sciences [NCATS] NIH Chemical Genomics Center [NCGC] U.S. Environmental Protection Agency [EPA] National Institutes of Environmental Health Sciences [NIEHS] National Toxicology Program [NTP] Assay overview: The Pregnane X receptor (PXR), a ligand activated nuclear receptor plays a critical role in the regulation of genes involved in drug metabolism and transporters. PXR binds xenobiotics and when compounds interact with PXR produces enhanced expression of CYP3A genes. In humans PXR activation and CYP3A4 induction can be problematic due to their interactions with co-medicated drugs and decrease their efficacy or increase their own metabolism. However, there are known species-specific differences with regard to PXR activation that should be taken into account when animal PXR data are extrapolated to humans. A cell based rat PXR (rPXR) assay (developed by Puracyp, Inc., CA) was used to assess the activation of rPXR.
Assay Protocol Summary: rPXR cells were dispensed at 2,000 per well in 5uL of assay medium into white, solid-bottom 1536-well plates using a Multidrop Combi dispenser (Thermo Scientific). The assay plates were incubated at 37 C for 5hr before transferring 23 nL of test compounds dissolved in DMSO and positive control via Pintool station (Wako). The assay plates were incubated at 37 C for 24 hr. Then 5ul One-Glo assay reagent (Promega) was added to each plate by a Flying Reagent Dispenser (FRD, Aurora Discovery) and following 30 min incubation at room temperature, luciferase activity was quantified on a ViewLux plate reader (Perkin Elmer).
% is scaled to controls: 0 for no effect and ±100 for the full control effect; potency is read from the fitted curve at half-maximal effect.

Nuclear receptor subfamily 1 group I member 2 (Rattus norvegicus), sequence (Q9R1A7 whole entry, looked up): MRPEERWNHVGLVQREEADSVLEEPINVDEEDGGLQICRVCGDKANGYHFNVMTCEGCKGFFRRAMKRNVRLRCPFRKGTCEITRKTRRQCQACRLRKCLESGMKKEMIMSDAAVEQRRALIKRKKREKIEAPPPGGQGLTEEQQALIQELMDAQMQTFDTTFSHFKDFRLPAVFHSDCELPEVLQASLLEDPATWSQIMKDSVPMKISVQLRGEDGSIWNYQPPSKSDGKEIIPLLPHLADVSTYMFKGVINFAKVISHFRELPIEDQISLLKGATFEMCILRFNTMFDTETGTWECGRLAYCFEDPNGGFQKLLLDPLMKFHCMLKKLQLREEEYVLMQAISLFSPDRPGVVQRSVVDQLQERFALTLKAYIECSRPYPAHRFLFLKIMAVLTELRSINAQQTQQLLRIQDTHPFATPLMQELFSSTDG

SMILES | max activation | Potency
O=c1[nH]c(=O)n([C@H]2CCCO2)cc1F | -0.0643% | 
C[C@H]1C[C@@H]2[C@H]([C@@H](O)C[C@@]3(C)[C@H]2CC[C@]3(O)C(=O)CO)[C@@]2(C)C=CC(=O)C=C12 |  | 1.58 µM (active)
CC(=O)Nc1cccc(O)c1 | -2.31% | 
C=CCNC(N)=S | -2.6% | 
OCCOCCN1CCN(C2=Nc3ccccc3Sc3ccccc32)CC1 | 9.6% | 
CN(C)CCC(c1ccccc1)c1ccccn1 (stereo not given) | -3.67% | 
NNc1nncc2ccccc12 |  | 0.112 µM (active)
CC1=CCC2CC1C2(C)C (stereo not given) | -0.804% | 
O=C(O)c1cc(O)c(O)c(O)c1 | -1.49% | 
N[C@@H](Cc1cc(I)c(Oc2cc(I)c(O)c(I)c2)c(I)c1)C(=O)O | -0.369% | 
C#C[C@]1(O)CC[C@H]2[C@@H]3CCC4=CC(=O)CC[C@@H]4[C@H]3CC[C@@]21C | -1% | 
O=c1[nH]c(=O)n([C@H]2C[C@H](O)[C@@H](CO)O2)cc1Br |  | 4.47 µM (active)
C#CCN(C)Cc1ccccc1 | -0.422% | 
CCN(CC)CCCC(C)Nc1ccnc2cc(Cl)ccc12 (stereo not given) | -1.5% | 
OC[C@H]1O[C@@](CO)(O[C@H]2O[C@H](CO)[C@@H](O)[C@H](O)[C@H]2O)[C@@H](O)[C@@H]1O | 0.408% | 
CCc1ccc(CCOc2ccc(CC3SC(=O)NC3=O)cc2)nc1 (stereo not given) | -8.65% | 
CC1=CC(=O)NS(=O)(=O)O1 | -3.96% | 
CCCCCC(N)=O | -0.768% | 
COCCCOc1ccnc(CS(=O)c2nc3ccccc3[nH]2)c1C (stereo not given) |  | 14.1 µM (active)
CC(c1cc2ccccc2s1)N(O)C(N)=O (stereo not given) | 1.87% | 
OCCOCCOCCO | -2.18% | 
CC[C@H](C)C(=O)O[C@H]1C[C@@H](C)C=C2C=C[C@H](C)[C@H](CC[C@@H]3C[C@@H](O)CC(=O)O3)[C@H]21 |  | 12.6 µM (active)
O=C(O)[C@H](O)[C@@H](O)[C@H](O)[C@H](O)CO | -0.835% and -2.16% | 
CC(=O)OCC(=O)[C@@]12N=C(C)O[C@@H]1C[C@H]1[C@@H]3CCC4=CC(=O)C=C[C@]4(C)[C@H]3[C@@H](O)C[C@@]12C |  | 15.8 µM (active)
CC(=O)Nc1ccccc1 | -1.12% | 

— PubChem BioAssay (Tox21)
